{
  "source": "PubChem BioAssay AID449764",
  "about": "(Southern Research Specialized Biocontainment Screening …, 2010)",
  "note": "The campaign covered roughly 2,300 compounds. About 1,700 (74%) were called active. So high a share suggests a set chosen from earlier hits. The list shows a part of the results. Measured potencies and affinities stand elsewhere. Unmarked numbers belong to inactive results. The rule behind the calls is not given here.",
  "data": [
    {"experiment": "Mycobacterium tuberculosis H37Rv growth inhibition, no glycerol, confirmatory dose response (AID 449764);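 note: growth read after 7 days of incubation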", "conditions": "series mostly up to 100 µM; inhibition: at the top concentration", "units": {"inhibition": "%"}, "values": [
      {"smiles": "O=C(CCCC(=O)OCC(=O)c1cccs1)Nc1ccc(Oc2ccccc2)cc1", "inhibition": 10.8},
      {"smiles": "COc1ccc(N2COC3c4cccc5cccc(c45)C32)cc1", "note": "(stereo unspecified)", "inhibition": -0.43},
      {"smiles": "Brc1ccc(-c2ccc(/C=N/Nc3nncc(-c4ccccc4)n3)o2)cc1", "inhibition": 11.6},
      {"smiles": "Cn1nnc(NC(=S)NC(=O)c2ccc(-c3ccc(Br)cc3)o2)n1", "inhibition": 5.19},
      {"smiles": "Cc1ccc(N/C=C2\\C(=O)C3(C)CCC2C3(C)C)cc1C", "note": "(stereo unspecified)", "inhibition": 2.28},
      {"smiles": "Cc1cc(C(=O)N/N=C/c2ccc(-c3ccc([N+](=O)[O-])cc3Cl)o2)n[nH]1", "inhibition": 14},
      {"smiles": "Cc1ccc(-c2cc(C(F)(F)F)n3nc(C(=O)NCCCn4ccnc4)cc3n2)cc1C", "inhibition": -1.7},
      {"smiles": "CCOC(=O)/C(=N\\Nc1ccc(Br)cc1)N1CC(C)OC(C)C1", "note": "(stereo unspecified)", "inhibition": 12},
      {"smiles": "C=CCn1c(=O)/c(=C/c2ccc(Cl)cc2)s/c1=C(/C#N)c1nnc2n1CCCCC2", "inhibition": -2.32},
      {"smiles": "Nc1ccc2c(c1)oc1ccccc12", "inhibition": -7.66},
      {"smiles": "CCOC(=O)NNc1ccccc1", "inhibition": 5.17},
      {"smiles": "CC1(CCc2ccccc2)NC(=S)N(c2ccc(Cl)cc2)N1", "note": "(stereo unspecified)", "inhibition": 10.4},
      {"smiles": "Cn1c(=O)c2[nH]c(-c3ccc(S(=O)(=O)O)cc3)nc2n(C)c1=O", "inhibition": 0.47},
      {"smiles": "Nc1ccc(Oc2ccc3c(c2)OCO3)cc1", "inhibition": -3.59},
      {"smiles": "COc1ccc(NC2=C(C(C)=O)C(c3ccc4c(c3)OCO4)C(C(C)=O)C(C)(O)C2)cc1", "note": "(stereo unspecified)", "inhibition": -3.81},
      {"smiles": "Nc1ccc2c(c1)nnn2-c1ccccc1", "inhibition": 5.99},
      {"smiles": "O=S(=O)(Nc1ccn(-c2ccccc2)n1)c1ccc(Br)cc1", "inhibition": 9.63},
      {"smiles": "Cc1ccc(S(=O)(=O)c2nc(Nc3nccs3)sc2Cl)cc1", "inhibition": -5.86},
      {"smiles": "O=C(CSc1nc2cc(Cl)ccc2o1)c1cccs1", "inhibition": 0.59},
      {"smiles": "COC12C(COC(N)=O)C3=C(C(=O)C(C)=C(N)C3=O)N1CC1C2N1C", "note": "(stereo unspecified)", "inhibition": -32.4},
      {"smiles": "Oc1ccc(Br)cc1/C=N/Nc1nc(N2CCCCC2)nc(N2CCOCC2)n1", "inhibition": -9.39},
      {"smiles": "Nc1ccc(CCc2ccc(N)cc2)cc1", "inhibition": -3.99},
      {"smiles": "COc1cc(/C=N/N(C)c2ccccc2)cc(Cl)c1O", "inhibition": 1.6},
      {"smiles": "COc1cc2c(-c3ccc4[nH]ccc4c3)c(-c3ccc(C#N)cc3)oc(=O)c2cc1OC", "inhibition": 22.6},
      {"smiles": "O=[N+]([O-])c1ccc(-c2ccc(/C=N/c3c(-c4ccco4)nc4ccccn34)o2)cc1", "inhibition": 1.4},
      {"smiles": "O=C1NC(=O)/C(=C/c2ccc(-c3cccc([N+](=O)[O-])c3)o2)S1", "inhibition": 2.2},
      {"smiles": "O=[N+]([O-])c1ccc(-c2csc(NN=C3CCCC3)n2)cc1", "inhibition": 1.6},
      {"smiles": "Nc1c(C(=O)Nc2ccc(Br)cc2)sc2nc(-c3ccco3)ccc12", "inhibition": 2.28},
      {"smiles": "CCCCn1cnc2cc(NCc3cccc(OC)c3O)ccc21", "inhibition": 24.5},
      {"smiles": "COc1ccc(NC(C#N)c2ccc(OC)cc2)cc1", "note": "(stereo unspecified)", "inhibition": 3.18},
      {"smiles": "Nc1ccn([C@@H]2O[C@H](CO)[C@@H](O)C2O)c(=O)n1", "note": "(stereo partly specified)", "inhibition": 0.82}
    ]}
  ]
}
